Assay results: PubChem BioAssay (NCATS)
Results filed as inconclusive are left out. A call without a number means that no potency is given here. Activity calls are given as the source filed them. The call rests on the fitted dose curve; in most records, active means well fitted inhibition curve with a large enough effect; inconclusive means small, poorly fitted or top-dose-only effect, or effect the other way; inactive means flat fitted curve, though single readings scatter.

Experiment: Quantitative high throughput screen for delayed death inhibitors of the malarial parasite plastid, 48 hour incubation (AID 488752); further: nearly all actives have a fitted effect of over 65% in size
Settings: Plasmodium falciparum growth; series mostly up to 28.7 µM
Source text: NIH Molecular Libraries Probe Production Network [MLPCN]
NIH Chemical Genomics Center [NCGC]
Assay Provider: David Fidock and Eric Ekland, Columbia University
The goal of this screen is to discover new antimalarial compounds that act by inhibiting the development of the apicoplast in the malarial parasite Plasmodium falciparum. The biochemical processes that make this organelle essential for erythrocytic stage parasites are not well understood. However, antibiotics, such as azithromycin and tetracycline, which target the apicoplast translational machinery, have a potent antimalarial effect.
We have developed a cell-based assay that measures parasite growth based on the expression of an integrated copy of a firefly luciferase reporter. To detect small molecules that cause this 'delayed death' phenotype, erythrocytes infected with the luciferase-expressing parasites were incubated with compounds for either one or two generations, corresponding to 48 and 96 hours, respectively. Compounds that inhibit parasite growth in the second generation, but not the first, should be enriched in antimalarials that target the apicoplast. Growth inhibition is detected by a decrease in luciferase activity
Four microliters of culture medium (RPMI 1640 with 0.5% w/v Albumax (GIBCO), 24 mM sodium bicarbonate and 10 ug/mL gentamycin) were dispensed by a Multi-drop Combi into white solid 1536-well plates (Grenier) and 23 nL compound was added by a pin tool. Four microliters of infected erythrocytes (2% hematocrit, 0.1% parasitemia final concentration) in culture medium were dispensed and the plates incubated for 48 hours at 37 C in 5% CO2. Two microliters of luciferase detection reagent was added and luminescence was detected by a ViewLux (PerkinElmer) reader
Potency means the concentration at half of the fitted maximal effect.

Row | Compound | Potency
1 | Cc1cc(N)c2ccccc2[n+]1CCCCCCCCCC[n+]1c(C)cc(N)c2ccccc21 | 370 nM (active)
2 | CC(CN1c2ccccc2Sc2ccccc21)N(C)C (stereo not drawn) | inactive
3 | CNCCCC1c2ccccc2C=Cc2ccccc21 | 14700 nM (active)
4 | CN(C)CCOC(C)(c1ccccc1)c1ccccn1 (stereo not drawn) | inactive
5 | CNCC(O)c1ccc(O)c(O)c1 (stereo not drawn) | inactive
6 | CCN(CC)CCCC(C)Nc1c2ccc(Cl)cc2nc2ccc(OC)cc12 (stereo not drawn) | 37 nM (active)
7 | NC(N)=NCCC[C@H](N)C(=O)O | inactive
8 | CC(C(O)c1ccc(O)cc1)N1CCC(Cc2ccccc2)CC1 (stereo not drawn) | 4650 nM (active)
9 | CCN(CC)CCNC(=O)c1cc(Cl)c(N)cc1OC | inactive
10 | CN(C)CC[C@@H](c1ccc(Cl)cc1)c1ccccn1 | inactive
11 | CCN(CC)CCOC(=O)C1(C2CCCCC2)CCCCC1 | inactive
12 | CC1=C(CC(=O)O)c2cc(F)ccc2/C1=C\c1ccc(S(C)(=O)=O)cc1 | inactive
13 | NC(=O)c1ncn([C@@H]2O[C@H](CO)[C@@H](O)[C@H]2O)n1 | inactive
14 | CN1CCN(C2Cc3ccccc3Sc3ccc(Cl)cc32)CC1 (stereo not drawn) | inactive
15 | CC(C)NC[C@H](O)c1ccc(O)c(O)c1 | inactive
16 | C[C@H]1O[C@@H](n2cc(F)c(=O)[nH]c2=O)[C@H](O)[C@@H]1O | inactive
17 | CC1=C(CC(=O)O)c2cc(F)ccc2/C1=C\c1ccc(S(C)=O)cc1 (stereo not drawn) | inactive

Row | Compound | Potency
18 | Nc1cc(=O)[nH]c(N)n1 | inactive
19 | CCCCCCCCCCCCCCCC(=O)NCCO | inactive
20 | C[C@](N)(Cc1ccc(O)cc1)C(=O)O | inactive
21 | NC1CCN(c2cccc(Cl)n2)CC1 | inactive
22 | CC(C)(C)c1onc(OCP(=O)(O)O)c1CC(N)C(=O)O (stereo not drawn) | inactive
23 | CC(C)C(=O)c1c(C(C)C)nn2ccccc12 | inactive
24 | CC(=O)OCC(=O)[C@@]1(O)CC[C@H]2[C@@H]3CCC4=CC(=O)CC[C@]4(C)[C@H]3C(=O)C[C@@]21C | inactive
25 | CC(C)(C(=O)O)c1ccc(C(O)CCCN2CCC(C(O)(c3ccccc3)c3ccccc3)CC2)cc1 (stereo not drawn) | inactive
26 | CC[C@H]1CN2CCc3cc(OC)c(OC)cc3[C@@H]2C[C@@H]1C[C@H]1NCCc2cc(OC)c(OC)cc21 | 117 nM (active)
27 | CNC(=O)Oc1ccc2c(c1)[C@]1(C)CCN(C)[C@@H]1N2C | inactive
28 | COc1ccc(Cl)cc1C(=O)NCCc1ccc(S(=O)(=O)NC(=O)NC2CCCCC2)cc1 | inactive
29 | C#CCN(C)Cc1ccccc1 | inactive
30 | C=Cc1c(C)c2cc3[nH]c(cc4nc(cc5nc(cc1[nH]2)C(C)=C5CCC(=O)O)C(CCC(=O)O)=C4C)c(C)c3C=C | inactive
31 | CCCn1cnc2c1c(=O)n(CCCCC(C)=O)c(=O)n2C | inactive
32 | N=c1c[n+](N2CCOCC2)[n-]o1 | inactive
33 | OCCN1CCN(CCCN2c3ccccc3Sc3ccc(Cl)cc32)CC1 | 10400 nM (active)
